Assay results from the supplement of paper PMC6555819.

Legend:
Experiment in all cases: PBM binding z-score (relative to random genomic background probes); higher = stronger binding; sequences stand for … in GC…GCGATTGACAGCGTAGAATGAAGG
[1] = system: RARb homodimer (NR concentration 270 nM)
Summary of the method: (§1)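 Random background probes are the reference for binding z-scores. These scores derive from regression-normalized fluorescence on custom Agilent 4×180K protein-binding microarrays incubated 1 h with ligand-free nuclear receptor dimers. Binding was detected with antibodies against each partner (one per run).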

[2] = system: RARg:RXRa (NR concentration 270 nM, RXRa partner concentration 90 nM)
Summary of the method: as §1

[3] = system: RARg homodimer (NR concentration 270 nM)
Summary of the method: as §1

[4] = system: RXRa DBDmut IVT, anti-RXR (DBD mutation: RXRa K156A/R161A, NR concentration 90 nM)
Summary of the method: as §1

[5] = system: RXRa homodimer (NR concentration 180 nM)
Summary of the method: as §1

[6] = system: THRa:RXRa (NR concentration 90 nM, RXRa partner concentration 90 nM)
Summary of the method: as §1

[7] = system: THRa homodimer (NR concentration 90 nM)
Summary of the method: as §1

[8] = system: VDR homodimer (NR concentration 270 nM)
Summary of the method: as §1

Sequence | PBM binding z-score [1] | PBM binding z-score [2] | PBM binding z-score [3] | PBM binding z-score [4] | PBM binding z-score [5] | PBM binding z-score [6] | PBM binding z-score [7] | PBM binding z-score [8]
TCGAGTAGGTTATGGGCATTCAGAATGGCGTCGA | -0.0176 | -0.0222 | -0.106 | -0.148 | 0.459 | -0.261 | -0.66 | -0.437
ATCTGTAGGTAAGACTCAGTTCAGTGAAGAACGC | 0.419 | 0.15 | -0.0533 | 0.0968 | 0.114 | 0.687 | 0.0437 | 0.939
CATACATGGTCAGCTAGGCCAGAGTAGGGACGGC | 0.263 | 0.156 | 0.731 | -0.604 | 0.103 | -0.289 | -0.393 | -1.02
ATTTCTAGGTAAAAGTTCAGTGAATCCCGAGGAT | 2.3 | 2.15 | 2.03 | 1.21 | 1.88 | 1.64 | 0.543 | 2.1
TAGCCTAGGTCAGATCGAGCCAGTATACGCTATA | 1.71 | 2.36 | 3.3 | -0.301 | 1.23 | 1.61 | -0.233 | -0.594
ACTCGCAGGACAAAGGTCAGAGCTACGCCAGTGA | 4.26 | 5.2 | 5.21 | 0.845 | 5.45 | 3.03 | 0.0955 | 0.474
CAGCCTAGGTCAGGGCCAGTATGGGAGGAACGTT | 2.38 | 3.22 | 3.76 | -0.69 | 1.38 | 1.95 | 0.312 | -0.378
TTACCTAGGTGAAAGGTCGTTGATGCACGCCTTG | 2.24 | 3.56 | 1.38 | 0.705 | 4.66 | 3.15 | 0.624 | 1.19
GCTACAGGGTCAAGGCCAGAGTACGCGTATTGAT | 3.58 | 5.38 | 5.17 | 3 | 5.92 | 3.42 | 1.38 | 2.4
TAACCTAGGTCATTGGGCCAGTATAGTACGCATC | 3.46 | 4.58 | 4.75 | 2.44 | 3.95 | 3.19 | 1.52 | 2.14
CCTATTAGTTGACCATAAGGTCAACCGAAGCTCG | 4.8 | 4.83 | 4.07 | 1.77 | 4.39 | 4.27 | 5.15 | 3.25
CCTTACGGCTCAAGGTTATAGCACGGGTGGTACG | 0.426 | 0.285 | 0.278 | -0.298 | 0.615 | 1.05 | 0.716 | 0.469
AAAATGAGGTTATACGTAGATCAGGGAAGAAAGT | 0.619 | 1.88 | 1.14 | 1.93 | 2.37 | 2.24 | 0.727 | 1.13
TCATATAGGTAAATGCTAGGTGAAAGGCCGATCT | 0.766 | 0.683 | 0.329 | 1.57 | 0.896 | 1.53 | 0.386 | 0.46
CCTACTGGGCCATCTGGTCATTGATATCAACGTT | 0.54 | 0.0182 | 0.419 | -0.267 | -0.224 | -0.171 | 0.0962 | -0.0886
GCAGACAGGCGAAACGCAGGTAACTCAGGGTGGC | -0.842 | -0.359 | -0.272 | -0.577 | -0.167 | 0.338 | -0.81 | -0.974
CATACAGGGTTAGCTAGGCCAGAGTAGGGACGGC | 0.276 | 0.782 | 0.633 | -0.487 | 0.914 | 0.66 | -0.483 | -0.636
TTACCAAGGTGATCTGAGGTCGTTGATCCAACTC | 1.63 | 0.881 | 0.757 | 0.903 | 1.37 | 4.77 | 2.67 | 2.96
TCTGCTAGGTCAACGATGCTCAGCTAATCTGCTA | 2.66 | 3.76 | 4.76 | 0.989 | 2.18 | 2.47 | 0.23 | -0.64
GATACAGTGTCAGCTAGAGGCCAGAGTATGGAAA | 1.01 | 2.09 | 0.824 | -0.492 | 0.242 | 0.131 | -0.254 | -0.198
CCTAGCAGGCCCATCTGGGTCACTCAAGGCTTGA | 1.64 | 0.5 | 0.267 | -1.2 | 0.768 | 2.23 | 0.0226 | -0.0686
CCGACTGGGGCAGAAAGGTTACCATGCCATCCGG | 2.33 | 1.54 | 1.08 | -1.07 | 1.72 | 1.05 | -0.541 | -0.201
ACAGACAGGTGATGCAGGTAACTCAGGCTATCAT | 0.184 | 0.124 | 0.379 | -0.176 | 0.354 | 0.549 | -0.0382 | -0.22
CGTCCAAGGTCAGCAGGCCAGTGAAAGCGACGTG | 4.1 | 5.07 | 5.77 | 2.47 | 3.86 | 3.74 | 1.89 | 1.25
TAGCCTAGGTCATGGGCCAGTATTCCACGCGAAC | 2.79 | 4.27 | 4.6 | 0.71 | 3.8 | 2.99 | 1.33 | 0.208
ATACCAAGGTGATCGTGAGCTCGTTGATACTAAC | 0.153 | -0.0277 | 0.19 | -0.225 | 0.139 | 0.678 | 0.422 | -0.219
CCTTACGGGTCACGAGGTTATAACACGACGAGCG | 3.99 | 6.07 | 5.32 | 1.5 | 6.99 | 3.79 | 0.991 | 1.63
GCGACTGGTGCAAAGCAGGTTACCATAAGGTTGG | 0.217 | -0.209 | -0.317 | -0.409 | 0.0236 | 1.93 | -0.397 | -0.448
